# PubChem BioAssay (NCATS)
# Where “and” joins values, the source holds several entries; their conditions need not be identical. Equal entries are not always repeated. Unmarked numbers belong to inactive results. Results filed as inconclusive are left out. Where a call stands in place of a potency, no number is given. Calls of active or inactive are those of the source. Unless noted, the call rests on the fitted dose curve; in most records, active means well fitted curve in the direction sought with a large enough effect; inconclusive means small, poorly fitted or top-dose-only effect, or another doubt; inactive means no such curve, though single readings can be large; an effect the other way counts as inactive or inconclusive.
# Columns and labels:
# [1] = biological target: phosphoglycerate mutase (Leishmania major) (UniProt Q4Q090); assay: qHTS Validation Assay to Find Inhibitors of Phosphoglycerate Mutase (AID 504548); conditions: Potency: inhibition qHTS; further: series mostly up to about 58 µM
# Chain of phosphoglycerate mutase (Leishmania major) (Q4Q090 1-553): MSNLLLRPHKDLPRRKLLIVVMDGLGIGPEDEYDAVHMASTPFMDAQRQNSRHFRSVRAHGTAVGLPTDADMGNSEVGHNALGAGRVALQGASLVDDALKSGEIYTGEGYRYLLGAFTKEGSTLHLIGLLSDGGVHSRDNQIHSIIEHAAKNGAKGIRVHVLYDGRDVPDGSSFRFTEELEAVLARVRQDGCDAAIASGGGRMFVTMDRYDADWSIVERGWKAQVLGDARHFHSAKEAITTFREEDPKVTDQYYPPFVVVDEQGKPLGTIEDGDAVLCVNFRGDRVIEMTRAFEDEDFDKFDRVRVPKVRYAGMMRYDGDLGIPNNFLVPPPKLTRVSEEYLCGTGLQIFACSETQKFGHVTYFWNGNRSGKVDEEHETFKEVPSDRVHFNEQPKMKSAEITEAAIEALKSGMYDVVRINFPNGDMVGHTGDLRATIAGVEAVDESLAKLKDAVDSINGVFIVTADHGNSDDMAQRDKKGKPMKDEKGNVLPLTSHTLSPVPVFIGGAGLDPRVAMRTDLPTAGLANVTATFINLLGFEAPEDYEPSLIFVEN
# Method in brief: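 Lm PGAM 1.25nM final; 100 mM TEA pH 7.6, 5 mM MgCl2, 0.01% Tween-20; 45 min RT; Kinase-GloPlus, 10 min; end-point luminescence. Enzyme-free wells as negative controls.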
# [2] = biological target: Ubiquitin carboxyl-terminal hydrolase 1 (Homo sapiens) (UniProt O94782); assay: Inhibitors of USP1/UAF1: Pilot qHTS (AID 504865); further: nearly all actives have a fitted effect of over 35% in size; further: potency means the concentration at half of the fitted maximal effect
# Chain of Ubiquitin carboxyl-terminal hydrolase 1 (Homo sapiens) (O94782 whole entry, looked up): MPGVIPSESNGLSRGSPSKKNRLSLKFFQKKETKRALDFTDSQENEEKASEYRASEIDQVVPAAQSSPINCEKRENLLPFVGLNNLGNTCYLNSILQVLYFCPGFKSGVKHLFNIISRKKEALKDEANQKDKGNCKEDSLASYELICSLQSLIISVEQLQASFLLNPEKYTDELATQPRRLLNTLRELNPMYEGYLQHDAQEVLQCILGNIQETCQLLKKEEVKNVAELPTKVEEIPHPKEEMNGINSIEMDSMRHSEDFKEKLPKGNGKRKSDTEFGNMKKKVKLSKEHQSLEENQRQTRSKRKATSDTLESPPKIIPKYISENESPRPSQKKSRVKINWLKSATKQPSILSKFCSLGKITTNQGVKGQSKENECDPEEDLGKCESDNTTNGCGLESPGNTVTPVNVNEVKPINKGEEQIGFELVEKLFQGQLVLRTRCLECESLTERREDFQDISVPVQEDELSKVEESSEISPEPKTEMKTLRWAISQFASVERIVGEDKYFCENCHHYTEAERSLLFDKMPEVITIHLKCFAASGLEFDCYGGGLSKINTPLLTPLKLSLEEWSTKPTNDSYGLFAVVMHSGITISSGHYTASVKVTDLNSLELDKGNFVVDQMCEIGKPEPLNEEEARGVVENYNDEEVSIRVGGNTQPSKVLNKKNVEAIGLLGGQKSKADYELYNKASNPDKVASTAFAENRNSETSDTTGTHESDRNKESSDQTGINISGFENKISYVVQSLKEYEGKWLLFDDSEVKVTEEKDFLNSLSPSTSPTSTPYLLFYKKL
# Method in brief: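 USP1/UAF1 complex at 1 nM preincubated 15 min at room temperature with compound, then Ub-Rho substrate added at 150 nM final. Fluorescence (480/540 nm) read kinetically in 50 mM HEPES pH 7.8, 0.5 mM EDTA, 1 mM TCEP, 0.1 mg/ml BSA, 0.01% Tween-20.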
# [3] = qHTS for Inhibitors of ATXN expression: Validation of Cytotoxic Assay (AID 588349); further: potency means the concentration at half of the fitted maximal effect
# Method in brief: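 Titrated compounds are added to cultured HEK293 cells, which are then held at 37 degrees C for 72 hr; loss of intracellular ATP, measured with CellTiter Glo, indicates toxicity.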
# [4] = Inducers of the Endoplasmic Reticulum Stress Response (ERSR) in human glioma: Validation (AID 504836)
# Method in brief: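 Stably transfected U87-MG glioma cells carrying a GRP78-based luciferase sensor; 16 h compound incubation. Luminescence end-point read 10 min after Bright-Glo addition at room temperature.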
# [5] = qHTS for Inhibitors of ATXN expression: Validation (AID 588378); further: nearly all actives have a fitted effect of over 75% in size; further: potency means the concentration at half of the fitted maximal effect
# Method in brief: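 HEK293 cells carrying ATXN2-firefly luciferase reporter, treated with compound 24 h at 37 °C. Viability read first by CellTiter-Fluor (405/525 nm), then reporter expression by Bright-Glo luminescence; controls were a known ATXN2 expression inhibitor and a luciferase inhibitor.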
# [6] = biological target: DNA dC->dU-editing enzyme APOBEC-3G (Homo sapiens) (UniProt Q9HC16); assay: qHTS for inhibitors of Vif-A3G interactions: Validation (AID 588379)
# Chain of DNA dC->dU-editing enzyme APOBEC-3G (Homo sapiens) (Q9HC16 whole entry, looked up): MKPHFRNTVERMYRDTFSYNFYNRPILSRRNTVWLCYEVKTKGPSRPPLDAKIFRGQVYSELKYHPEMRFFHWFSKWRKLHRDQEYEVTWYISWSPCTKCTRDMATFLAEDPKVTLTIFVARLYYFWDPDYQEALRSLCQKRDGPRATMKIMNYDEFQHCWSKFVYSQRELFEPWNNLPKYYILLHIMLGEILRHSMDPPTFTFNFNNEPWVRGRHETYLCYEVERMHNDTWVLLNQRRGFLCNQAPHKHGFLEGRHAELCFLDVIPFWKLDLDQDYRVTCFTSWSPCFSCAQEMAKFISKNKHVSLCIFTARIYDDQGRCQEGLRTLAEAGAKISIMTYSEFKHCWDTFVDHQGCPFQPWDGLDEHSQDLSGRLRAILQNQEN
# Method in brief: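 Yellow fluorescence (Ex 488, Em 500-530) of Vif-coexpressing HeLa A3G-eYFP cells, scanned by Acumen cytometer, reports blocked A3G degradation. Cells plated at 700/well overnight at 37 deg C before compound addition, then a further overnight compound incubation at 37 deg C.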
# [7] = biological target: Peroxisome proliferator-activated receptor gamma (Homo sapiens) (UniProt P37231); assay: qHTS assay for small molecule agonists of peroxisome proliferator-activated receptor gamma signaling (AID 588536; active means well fitted curve in the direction sought with a large enough effect in the signal ratio, with a control signal flat, not every such curve was filed as active; the % refers to the signal ratio)
# Chain of Peroxisome proliferator-activated receptor gamma (Homo sapiens) (P37231 whole entry, looked up): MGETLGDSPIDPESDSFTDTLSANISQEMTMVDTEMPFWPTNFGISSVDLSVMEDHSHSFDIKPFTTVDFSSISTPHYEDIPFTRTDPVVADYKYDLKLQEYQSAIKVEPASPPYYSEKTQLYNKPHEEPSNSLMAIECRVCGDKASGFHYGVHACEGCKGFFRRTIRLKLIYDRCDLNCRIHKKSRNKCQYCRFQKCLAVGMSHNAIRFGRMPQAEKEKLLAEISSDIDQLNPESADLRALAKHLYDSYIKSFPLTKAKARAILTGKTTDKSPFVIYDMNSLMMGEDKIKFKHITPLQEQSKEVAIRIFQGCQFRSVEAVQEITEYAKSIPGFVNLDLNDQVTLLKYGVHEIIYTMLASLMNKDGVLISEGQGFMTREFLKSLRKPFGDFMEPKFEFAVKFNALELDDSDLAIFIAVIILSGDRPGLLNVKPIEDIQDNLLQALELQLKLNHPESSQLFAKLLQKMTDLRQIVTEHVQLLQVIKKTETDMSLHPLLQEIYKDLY
# Method in brief: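 Compound treatment: 16 h, 37 C, HEK293 GeneBLAzer cells. Detection: CCF4, 2 h RT. Values: Hill-fit EC50, efficacy as % of 2 uM rosiglitazone.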
# [8] = biological target: Peroxisome proliferator-activated receptor gamma (Homo sapiens) (UniProt P37231); assay: qHTS assay for small molecule antagonists of peroxisome proliferator-activated receptor gamma signaling (AID 588537; active means well fitted inhibition curve with a large enough effect in the signal ratio, with a control signal flat, not every such curve was filed as active; the % refers to the signal ratio;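 further: reporter cells co-stimulated with 50 nM rosiglitazone agonist during compound treatment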)
# Method in brief: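 Fluorescence at 460 and 530 nm (405 nm excitation) reported beta-lactamase cleavage of CCF4 after 2 h room-temperature loading. HEK293 reporter cells in 1% charcoal/dextran-treated FBS had received compound and rosiglitazone for 16 h.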
# [9] = biological target: Estrogen receptor (Homo sapiens) (UniProt P03372); assay: qHTS assay for small molecule antagonists of estrogen receptor alpha signaling (AID 588513; active means well fitted curve in the direction sought with a large enough effect in the signal ratio, with a control signal flat, not every such curve was filed as active; the % refers to the signal ratio)
# Chain of Estrogen receptor (Homo sapiens) (P03372 whole entry, looked up): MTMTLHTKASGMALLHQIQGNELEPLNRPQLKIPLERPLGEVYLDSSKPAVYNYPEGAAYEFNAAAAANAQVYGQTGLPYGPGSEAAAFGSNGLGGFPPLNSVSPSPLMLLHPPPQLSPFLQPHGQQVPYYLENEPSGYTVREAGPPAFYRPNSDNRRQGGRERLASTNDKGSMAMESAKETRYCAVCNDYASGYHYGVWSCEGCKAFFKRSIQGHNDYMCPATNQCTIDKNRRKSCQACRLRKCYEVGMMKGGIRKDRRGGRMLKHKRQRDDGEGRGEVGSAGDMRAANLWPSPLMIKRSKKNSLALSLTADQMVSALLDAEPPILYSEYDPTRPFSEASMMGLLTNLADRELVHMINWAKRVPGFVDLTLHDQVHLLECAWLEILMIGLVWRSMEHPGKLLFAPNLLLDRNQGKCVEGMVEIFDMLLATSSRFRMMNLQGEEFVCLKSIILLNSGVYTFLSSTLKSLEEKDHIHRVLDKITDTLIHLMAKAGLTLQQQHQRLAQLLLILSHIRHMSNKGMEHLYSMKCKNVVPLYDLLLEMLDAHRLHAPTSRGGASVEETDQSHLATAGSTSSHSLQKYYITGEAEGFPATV
# Method in brief: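 ER-alpha-UAS-bla GripTite HEK 293 cells in 2% charcoal/dextran-treated FBS medium; compounds titrated (1:2, duplicate), then stimulated with 0.5 nM 17-beta-estradiol for 18 h at 37C. CCF4 beta-lactamase fluorescence; Hill-fit IC50 and efficacy.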
# [10] = biological target: Estrogen receptor (Homo sapiens) (UniProt P03372); assay: qHTS assay for small molecule agonists of estrogen receptor alpha signaling (AID 588514; calls by dose curve; further: nearly all actives have a fitted effect of over 70% in size)
# Method in brief: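 Efficacy is expressed against 20 nM 17-beta-estradiol (100%) and DMSO basal (0%); EC50 from Hill equation. Assay: beta-lactamase reporter in ER-alpha-UAS-bla HEK 293 cells, 18 h compound incubation, CCF4 detection.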
# [11] = biological target: Glucocorticoid receptor (Homo sapiens) (UniProt P04150); assay: qHTS assay for small molecule agonists of glucocorticoid receptor signaling (AID 588532; active means well fitted curve in the direction sought with a large enough effect in the signal ratio, with a control signal flat; the % refers to the signal ratio); conditions: HeLa MMTV-bla, beta-lactamase ratio, agonist, 18 h; hits give high values; percent of dexamethasone control, DMSO zero
# Chain of Glucocorticoid receptor (Homo sapiens) (P04150 whole entry, looked up): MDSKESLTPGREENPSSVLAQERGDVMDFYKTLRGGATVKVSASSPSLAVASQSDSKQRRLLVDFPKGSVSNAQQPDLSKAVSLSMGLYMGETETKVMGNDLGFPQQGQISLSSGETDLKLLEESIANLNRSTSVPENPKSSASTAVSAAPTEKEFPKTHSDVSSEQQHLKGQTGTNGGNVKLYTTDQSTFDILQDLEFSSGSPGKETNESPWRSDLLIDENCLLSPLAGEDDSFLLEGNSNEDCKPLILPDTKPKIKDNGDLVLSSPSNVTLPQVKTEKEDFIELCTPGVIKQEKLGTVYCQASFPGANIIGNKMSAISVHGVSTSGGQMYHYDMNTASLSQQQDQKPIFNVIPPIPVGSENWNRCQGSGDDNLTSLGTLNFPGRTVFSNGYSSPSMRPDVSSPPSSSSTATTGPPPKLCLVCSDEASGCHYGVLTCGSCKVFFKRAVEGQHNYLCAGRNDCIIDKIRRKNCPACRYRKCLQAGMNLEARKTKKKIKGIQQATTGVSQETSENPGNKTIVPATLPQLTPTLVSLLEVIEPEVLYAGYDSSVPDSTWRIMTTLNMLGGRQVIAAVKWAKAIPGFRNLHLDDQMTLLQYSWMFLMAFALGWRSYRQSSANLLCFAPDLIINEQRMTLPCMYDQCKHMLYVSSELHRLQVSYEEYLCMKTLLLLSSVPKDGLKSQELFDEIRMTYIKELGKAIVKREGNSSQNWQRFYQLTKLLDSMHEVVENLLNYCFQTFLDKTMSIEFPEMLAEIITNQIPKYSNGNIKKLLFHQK
# Method in brief: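 Cells were plated and rested 3-5 h at 37 C, compounds were added in titration and incubated 18 h, then CCF4 substrate was loaded for 2 h at RT before reading blue/green fluorescence. EC50 came from Hill-equation fitting.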
# [12] = biological target: Glucocorticoid receptor (Homo sapiens) (UniProt P04150); assay: qHTS assay for small molecule antagonists of glucocorticoid receptor signaling (AID 588533; active means well fitted inhibition curve with a large enough effect in the signal ratio, with a control signal flat, not every such curve was filed as active; the % refers to the signal ratio)
# Method in brief: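 Antagonist-mode qHTS: compound titrations added to GRE-bla HeLa cells, then dexamethasone 2 nM final; 18 h, 37 C. CCF4 FRET fluorescence normalized to dexamethasone and DMSO; IC50 from Hill fit.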
# [13] = biological target: Peroxisome proliferator-activated receptor delta (Homo sapiens) (UniProt Q03181); assay: qHTS assay for small molecule agonists of peroxisome proliferator-activated receptor delta signaling (AID 588534; calls by dose curve)
# Chain of Peroxisome proliferator-activated receptor delta (Homo sapiens) (Q03181 whole entry, looked up): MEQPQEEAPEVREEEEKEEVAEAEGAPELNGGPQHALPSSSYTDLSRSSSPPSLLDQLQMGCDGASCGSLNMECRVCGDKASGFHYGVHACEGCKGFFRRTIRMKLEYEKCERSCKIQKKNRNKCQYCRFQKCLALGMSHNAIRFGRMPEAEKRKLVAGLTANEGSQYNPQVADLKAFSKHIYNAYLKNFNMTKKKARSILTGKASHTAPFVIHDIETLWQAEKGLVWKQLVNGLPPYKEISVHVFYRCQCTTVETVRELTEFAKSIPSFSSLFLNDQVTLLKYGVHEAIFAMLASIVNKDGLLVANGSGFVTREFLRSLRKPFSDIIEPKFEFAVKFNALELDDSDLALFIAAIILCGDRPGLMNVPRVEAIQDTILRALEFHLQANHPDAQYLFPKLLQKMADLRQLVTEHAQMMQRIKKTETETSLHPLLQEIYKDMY
# Method in brief: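 Agonist-mode qHTS; reporter cells, 5 hrs 37 C pre-incubation; compound titration, 18 hrs 37 C; CCF4 dye, 2 hrs RT; fluorescence read. EC50/efficacy via Hill fit.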
# [14] = biological target: Vitamin D3 receptor (Homo sapiens) (UniProt P11473); assay: qHTS assay for small molecule antagonists of vitamin D receptor signaling (AID 588541; calls by dose curve; further: potency means the concentration at half of the fitted maximal effect)
# Chain of Vitamin D3 receptor (Homo sapiens) (P11473 whole entry, looked up): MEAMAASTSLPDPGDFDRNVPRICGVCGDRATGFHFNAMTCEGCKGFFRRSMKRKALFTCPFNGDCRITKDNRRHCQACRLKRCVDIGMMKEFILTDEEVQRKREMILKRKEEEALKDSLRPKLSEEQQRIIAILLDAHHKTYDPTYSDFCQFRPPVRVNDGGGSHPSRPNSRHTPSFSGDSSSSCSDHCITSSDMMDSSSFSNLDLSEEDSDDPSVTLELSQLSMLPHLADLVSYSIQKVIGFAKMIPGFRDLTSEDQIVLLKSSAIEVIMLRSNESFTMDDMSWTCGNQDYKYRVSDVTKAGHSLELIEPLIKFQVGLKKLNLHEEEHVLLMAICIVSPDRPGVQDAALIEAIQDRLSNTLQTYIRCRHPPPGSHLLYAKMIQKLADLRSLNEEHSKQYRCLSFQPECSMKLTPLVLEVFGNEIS
# Method in brief: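 VDR-UAS-bla HEK293T cells in 2% charcoal-stripped FBS were stimulated with 1-alpha,25-dihydroxyvitamin D3 (3 nM final) plus compound for 16 h at 37 C. The beta-lactamase CCF4 readout was normalized to 50 nM agonist and DMSO, and Hill fits gave IC50.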
# [15] = biological target: Vitamin D3 receptor (Homo sapiens) (UniProt P11473); assay: qHTS assay for small molecule agonists of vitamin D receptor signaling (AID 588543; calls by dose curve)
# Method in brief: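 VDR-UAS-bla HEK293T cells, 2000/well, 2% charcoal-stripped FBS; compound titration 16 h at 37 C; CCF4 beta-lactamase ratio read. Normalized to 50 nM 1-alpha,25-dihydroxyvitamin D3 (100%) and DMSO; Hill fit gives EC50, efficacy.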
# [16] = biological target: Bile acid receptor (Homo sapiens) (UniProt Q96RI1); assay: qHTS assay for small molecule antagonists of farnesoid X receptor signaling (AID 588526; calls by dose curve)
# Chain of Bile acid receptor (Homo sapiens) (Q96RI1 whole entry, looked up): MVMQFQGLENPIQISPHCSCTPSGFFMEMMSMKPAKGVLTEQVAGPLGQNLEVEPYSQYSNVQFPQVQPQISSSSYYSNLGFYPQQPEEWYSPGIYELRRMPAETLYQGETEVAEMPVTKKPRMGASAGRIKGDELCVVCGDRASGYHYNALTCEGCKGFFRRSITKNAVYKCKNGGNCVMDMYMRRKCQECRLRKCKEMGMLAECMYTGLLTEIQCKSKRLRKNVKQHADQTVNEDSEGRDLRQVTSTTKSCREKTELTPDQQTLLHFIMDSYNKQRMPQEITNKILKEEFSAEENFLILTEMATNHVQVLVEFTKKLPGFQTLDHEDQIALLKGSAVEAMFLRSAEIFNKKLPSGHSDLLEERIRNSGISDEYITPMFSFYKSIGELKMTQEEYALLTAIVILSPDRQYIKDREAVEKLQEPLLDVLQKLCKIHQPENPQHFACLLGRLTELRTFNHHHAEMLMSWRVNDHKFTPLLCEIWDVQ
# Method in brief: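 Antagonist mode: titrated compounds tested against chenodeoxycholic acid stimulation (normalized to 50 uM CDCA and DMSO) in GeneBLAzer HEK293T cells for 16 h. Beta-lactamase read by CCF4 fluorescence; IC50 from Hill fits.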
compound,measurement,setting,value
CCCC[N+]1(C)C2CC(OC(=O)[C@H](CO)c3ccccc3)CC1C1OC12 (stereo partly drawn),Potency,[1],inactive
same,Potency,[2],inactive
same,Potency,[3],inactive
CN(C(=O)Cc1ccc(Cl)c(Cl)c1)C(CN1CCCC1)c1cccc(OCC(=O)O)c1 (stereo not drawn),Potency,[1],inactive
same,Potency,[2],inactive
same,Potency,[3],inactive
Cc1[nH]c2ccc(O)cc2c1CCN,Potency,[1],inactive
same,outcome,[4],inactive
same,Potency,[2],inactive
same,Potency,[3],inactive
same,Potency,[5],inactive
same,outcome,[6],inactive
CC(=O)NBr,Potency,[1],inactive
same,Potency,[2],inactive
same,Potency,[3],inactive
same,Potency,[5],inactive
COc1ccc2[nH]cc(CCN)c2c1,Potency,[1],inactive
same,Potency,[2],inactive
same,Potency,[3],inactive
CN(N=O)c1cc(O)ccc1O,Potency,[1],inactive
same,outcome,[4],inactive
same,Potency,[2],inactive
same,Potency,[5],28.2 µM (active)
OC1CCCCC1N1CCC(c2ccccc2)CC1 (stereo not drawn),outcome,[4],inactive
same,Potency,[2],inactive
same,Potency,[3],inactive
CC(=O)OCC1=C(C(=O)O)N2C(=O)[C@@H](NC(=O)CCC[C@@H](N)C(=O)O)[C@H]2SC1,outcome,[4],inactive
same,Potency,[2],inactive
same,Potency,[3],inactive
same,Potency,[5],inactive
COc1ccc(OC)c(C(O)C(C)N)c1 (stereo not drawn),outcome,[4],inactive
same,Potency,[2],inactive
same,Potency,[3],inactive
same,Potency,[5],inactive
CCn1cnc2c(Nc3cccc(Cl)c3)nc(N[C@@H]3CCCC[C@@H]3N)nc21,Potency,[1],inactive
same,Potency,[2],inactive
same,Potency,[5],2.51 µM (active)
NC(C(=O)O)c1cc(=O)[nH]o1 (stereo not drawn),outcome,[4],inactive
same,Potency,[2],inactive
same,Potency,[3],inactive
CCCn1c(=O)c2[nH]c(C3CCCC3)nc2n(CCCOC(=O)c2ccc(S(=O)(=O)F)cc2)c1=O,outcome,[4],inactive
same,Potency,[2],inactive
same,Potency,[3],inactive
N[C@@H](CCl)C(=O)O,outcome,[4],inactive
same,Potency,[2],inactive
same,Potency,[3],inactive
same,Potency,[5],inactive
NC(=O)COc1c(F)cc(SCCNS(=O)(=O)c2ccccc2)cc1F,outcome,[4],inactive
same,Potency,[2],inactive
same,Potency,[5],inactive
CN1CCc2cccc(Cl)c2CC1,outcome,[4],inactive
same,Potency,[2],inactive
same,Potency,[3],inactive
CC(N)[C@H](O)c1ccc(O)c(O)c1 (stereo partly drawn),outcome,[4],inactive
same,Potency,[2],inactive
same,Potency,[3],inactive
same,Potency,[5],inactive
CC(Cc1ccc(OCC(=O)O)cc1)NCC(O)c1cccc(Cl)c1 (stereo not drawn),Potency,[1],inactive
same,Potency,[2],inactive
same,Potency,[5],inactive
C/C(O)=C(\C#N)C(=O)Nc1cc(Br)ccc1Br,outcome,[4],inactive
same,Potency,[3],inactive
CNc1ccc2oc(C[C@H]3O[C@@]4(CC[C@H]3C)O[C@H]([C@H](C)C(=O)c3ccc[nH]3)[C@H](C)C[C@H]4C)nc2c1C(=O)O,Potency,[1],inactive
same,Potency,[2],inactive
same,Potency,[5],3.16 µM (active)
O=P(O)(O)C(Cl)(Cl)P(=O)(O)O,outcome,[4],inactive
same,Potency,[2],inactive
CCN(CC)c1ncnc2c1ncn2[C@@H]1O[C@H](COP(=O)(O)OP(=O)(O)C(Br)(Br)P(=O)(O)O)[C@@H](O)[C@H]1O,outcome,[4],inactive
CC(C)CC(NP(=O)(O)O[C@@H]1O[C@@H](C)[C@H](O)[C@@H](O)[C@H]1O)C(=O)NC(Cc1c[nH]c2ccccc12)C(=O)O (stereo partly drawn),outcome,[4],inactive
CCN(CCCl)Cc1ccccc1Br,outcome,[4],inactive
same,Potency,[2],inactive
same,Potency,[3],inactive
same,Potency,[5],inactive
COc1cc(CC(C)N)c(OC)cc1I (stereo not drawn),outcome,[4],inactive
same,Potency,[2],inactive
Cc1cc([C@@H]2CCCN2C)on1,outcome,[4],inactive
same,Potency,[2],inactive
same,Potency,[3],inactive
same,Potency,[5],inactive
COc1ccc2c(c1)/C(=C/c1cnc[nH]1)C(=O)N2,outcome,[4],inactive
same,Potency,[2],inactive
same,Potency,[5],2.82 µM (active)
Cc1sc2ccccc2c1CC1=NCCN1,outcome,[4],inactive
same,Potency,[2],inactive
same,Potency,[3],inactive
CCNC(=O)[C@H]1O[C@@H](n2cnc3c(N)ncnc32)[C@H](O)[C@@H]1O,outcome,[4],inactive
same,Potency,[2],inactive
same,Potency,[3],inactive
CC(C)NP(=O)(NC(C)C)OP(=O)(NC(C)C)NC(C)C,outcome,[4],inactive
same,Potency,[2],inactive
same,Potency,[3],inactive
O=C1C=CC(=O)C=C1,outcome,[4],inactive
same,Potency,[2],inactive
same,Potency,[3],inactive
same,Potency,[5],inactive
same,outcome,[7],inactive
same,Potency,[8],inactive
CC(=O)c1c(O)c(C)c(O)c(Cc2c(O)c3c(c(C(=O)/C=C/c4ccccc4)c2O)OC(C)(C)C=C3)c1O,outcome,[4],inactive
same,Potency,[2],79.4 µM (active) and 56.2 µM (active)
same,outcome,[6],inactive
C[Se]C[C@H](N)C(=O)O,outcome,[4],inactive
same,Potency,[2],inactive
same,Potency,[3],inactive
C[C@@H]1O[C@H](C[N+](C)(C)C)CS1,outcome,[4],inactive
same,Potency,[2],inactive
same,Potency,[3],inactive
same,Potency,[5],inactive
NNC(N)=O,outcome,[4],inactive
same,Potency,[2],inactive
same,Potency,[3],inactive
same,Potency,[5],inactive
same,Potency,[9],inactive
same,Potency,[10],inactive
same,activation,[11],-1.3%
same,Potency,[12],inactive
same,outcome,[13],inactive
same,outcome,[7],inactive
same,Potency,[14],inactive
same,outcome,[15],inactive
CCC1C(C)=NN=C(c2ccc(OC)c(OC)c2)c2cc(OC)c(OC)cc21 (stereo not drawn),Potency,[2],inactive
CC1OC1P(=O)(O)O (stereo not drawn),outcome,[4],inactive
same,Potency,[2],inactive
NCCc1ccc(S(=O)(=O)F)cc1,outcome,[4],inactive
same,Potency,[2],inactive
same,Potency,[3],inactive
same,Potency,[5],inactive
N#C/C(=C/c1ccc(O)c(O)c1)C(N)=S,outcome,[4],inactive
same,Potency,[2],inactive
same,Potency,[5],inactive
c1ccc2c(c1)[I+]c1ccccc1-2,outcome,[4],inactive
same,Potency,[2],inactive
same,outcome,[6],inactive
C[C@H](N)CN1CCc2ccc(Br)cc21,outcome,[4],inactive
same,Potency,[2],inactive
O=C(O)c1cc[c]([Hg][Cl])cc1,outcome,[4],inactive
same,Potency,[10],inactive
same,Potency,[16],inactive
same,activation,[11],5.77%
same,Potency,[12],inactive
same,Potency,[8],inactive
same,Potency,[14],39.8 µM (active)
same,outcome,[15],inactive
CP(=O)(O)C1=CCNCC1,outcome,[4],inactive
same,Potency,[2],inactive
same,Potency,[3],inactive
C[N+](C)(C)CC#CCOC(=O)Nc1cccc(Cl)c1,outcome,[4],inactive
same,Potency,[2],inactive
same,Potency,[3],inactive
same,Potency,[5],inactive
CCCN1CCc2cccc3c2[C@H]1Cc1ccc(O)c(O)c1-3,outcome,[4],inactive
same,Potency,[2],inactive
same,Potency,[3],35.5 µM (active)
CN1CCc2cc(O)cc3c2[C@H]1Cc1ccc(O)c(O)c1-3,outcome,[4],inactive
same,Potency,[2],inactive
same,Potency,[3],inactive
CCOC(=O)c1ncn2c1[C@@H]1CCCN1C(=O)c1cc(OC)ccc1-2,Potency,[2],inactive
same,Potency,[3],inactive
CCCC(C)(COC(N)=O)COC(=O)NC1CC1 (stereo not drawn),Potency,[2],inactive
